hDAT+cocaine: changed hDAT dopamine uptake under cocaine IC80, either direction, primary screen, cocaine antagonist project, cell-based, LLC-PK1 hDAT, [14C]-dopamine uptake, MLSMR | Sodium-dependent dopamine transporter (Homo sapiens), Q01959 | LLC-PK1 hDAT cells, [14C]-dopamine uptake with cocaine IC80; actives deviate in either direction | B-score at 10 µM | hit rate 1.3% among 110,000 | AID 449768, 2010;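 active means Z score or B-score, a plate-position-corrected score, falls beyond the plate's 99.7% confidence bounds, in either direction; inactive means both scores lie inside the 99.7% bounds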;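 further: scored against the spread of the other compound wells on the same plate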
sdo1 growth: growth rescue of sdo1-depleted yeast, primary screen, S. cerevisiae, bone marrow failure model | hit rate 0.21% among 140,000 | z-score at 10 µM | S. cerevisiae sdo1-depleted JHY4D growth rescue, OD600 30 h; hits give high values; pdr5 snq2 efflux-pump mutant strain;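 active means z-score above 3 at both the 24 hr and the 30 hr optical density reads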;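 further: z-score against mean and SD of all compound wells on the same plate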
Cav3 T inh: Cav3.2 calcium influx blockers – cell-based, Fluo-4 calcium fluorescence, FDSS, MLSMR library, primary screen; Voltage-dependent T-type calcium channel subunit alpha-1H (Homo sapiens), O95180; hit rate 4% among 100,000; B-score at 10 µM; Cav3.2-expressing cells; hits give low values;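 active means single-dose well whose peak fluorescence ratio is a statistical outlier from its plate by either plate-standardised score or position-corrected B-score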
PTK2B oligo ant: antagonists of Pyk2 self-association, primary screen, Q293 cells, FERM NanoBiT luminescence, HTS; AID 1347419, 2020; hits give low values; z-score (the deposit names both 25 µM and 10 µM); hit rate 0.83% among 99,000;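 active means Z-score of -3 or lower, scaled per plate to the spread of control and sample wells; inactive means z-score above -3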;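 further: negative z-score means lost luminescence so less FERM oligomerization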
PLK1 PBD inh: Plk1 polo box domain binding inhibitors, primary screen, biochemical, fluorescence polarization. Serine/threonine-protein kinase PLK1 (Homo sapiens), P53350. hit rate 0.13% among 97,000. inhibition, %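 (tested at about 20 µM)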. AID 693, 2007. Plk1 PBD phosphopeptide binding; in the data active means inhibition above about 34%, passing the limit was not always enough
PLK1 kinase inh: human PLK1 kinase inhibitors, primary screen, biochemical, TR-FRET | recombinant PLK1 kinase, TR-FRET peptide phosphorylation | inhibition, % at 10 µM | hit rate 0.53% among 97,000 | AID 619, 2007;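 active means inhibition of 50% or more in the single-concentration screen; inactive means inhibition below 50%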;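 further: 0% = DMSO max control and 100% = H-89 dihydrochloride min control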
Active calls of the source: *. In the library only some 4.7% were active in any assay of this set; here they are far more common.

How did NC(=S)N/N=C/c1ccc(-c2cc(Cl)ccc2Cl)o1 do in these assays?
hDAT+cocaine: -1; sdo1 growth: -2.77; Cav3 T inh: -0.606; PTK2B oligo ant: -3.05*; PLK1 PBD inh: -8.7; PLK1 kinase inh: -7.3

What do the screens show for `N#Cc1ccccc1Cn1c(=O)n(C2CCCC2)c(=O)c2ccccc21`?
hDAT+cocaine: 0.189; sdo1 growth: -1.08; Cav3 T inh: -5.08*; PTK2B oligo ant: -1.17; PLK1 PBD inh: -18.6; PLK1 kinase inh: 2.4

How did N#Cc1ccc(NC(=O)COC(=O)CNC(=O)C2CCCCC2)cc1 do in these assays?
hDAT+cocaine: 0.924; sdo1 growth: 0.26; Cav3 T inh: 0.0466; PTK2B oligo ant: -0.58; PLK1 PBD inh: 11.5; PLK1 kinase inh: -9.9

How did O=C(CCCc1ccccc1)NCc1ccc(F)cc1 do in these assays?
sdo1 growth: 1.04

How did CCOC(=O)c1nnc(-c2ccc(C)cc2)nc1Oc1ccc(Cl)cc1Cl do in these assays?
hDAT+cocaine: -2.69*; sdo1 growth: -1.67; Cav3 T inh: -1.34; PTK2B oligo ant: 0.98; PLK1 PBD inh: -23.6; PLK1 kinase inh: -11.1

How did CCCOC(=S)Nc1ccccc1 do in these assays?
hDAT+cocaine: -1.05; sdo1 growth: 0.55; Cav3 T inh: -0.445; PTK2B oligo ant: 0.39; PLK1 PBD inh: -12.2; PLK1 kinase inh: -11.2

How did Cc1cc2c(N=NC(=O)C3CC3c3ccccc3)c(O)[nH]c2cc1Br (stereo not given) do in these assays?
sdo1 growth: -0.79

What do the screens show for `Cc1ccc(C(=O)N(c2ccccc2)C2CC(C)N(C(=O)c3ccco3)c3ccccc32)cc1` (stereo not given)?
hDAT+cocaine: 0; sdo1 growth: -0.07; Cav3 T inh: -5.61*; PTK2B oligo ant: -2.69; PLK1 PBD inh: 25.7; PLK1 kinase inh: -33.2

How did CC1CCCC(C)N1c1nnc(NC(=O)c2cc(-c3ccc(Br)cc3)on2)s1 (stereo not given) do in these assays?
sdo1 growth: -1.21; PLK1 PBD inh: 25.0; PLK1 kinase inh: -23.2

What do the screens show for `CCCc1ccc(-c2cc(C(=O)Nc3ccc([N+](=O)[O-])cn3)c3ccccc3n2)cc1`?
sdo1 growth: -0.36

What do the screens show for `COC(=O)/C(=C\Nc1ccc(Cl)c2ccccc12)c1ncc(C(F)(F)F)cc1Cl`?
hDAT+cocaine: 0.439; sdo1 growth: -1.75; Cav3 T inh: -0.286; PTK2B oligo ant: -3.35*; PLK1 PBD inh: -6.6; PLK1 kinase inh: -15.2

Results for CC(C)(C)c1ccc(C(=O)NNc2cc(N3CCCCC3)nc(N3CCCCC3)n2)cc1 ?
hDAT+cocaine: 0.0193; sdo1 growth: -0.82; Cav3 T inh: -8.32*; PTK2B oligo ant: -2.69; PLK1 PBD inh: -10.0; PLK1 kinase inh: -17.6

What do the screens show for `CCOC(=O)N1CCC(N2Cc3cccc(C(=O)Nc4ccc(CC)cc4)c3C2=O)CC1`?
hDAT+cocaine: 4.03*; sdo1 growth: -1.54; Cav3 T inh: 0.0182; PTK2B oligo ant: 0.14; PLK1 PBD inh: -8.9; PLK1 kinase inh: -8.1

How did CNC(=O)COC(=O)c1cc(=O)[nH]c2ccccc12 do in these assays?
hDAT+cocaine: -0.346; sdo1 growth: -0.01; Cav3 T inh: 0.151; PTK2B oligo ant: -0.28; PLK1 PBD inh: 27.2; PLK1 kinase inh: -15.1

What do the screens show for `c1ccc(Cn2c(CSc3nnnn3-c3ccccc3)nc3ccccc32)cc1`?
hDAT+cocaine: -1.66; sdo1 growth: -1.26; Cav3 T inh: 0.0398; PTK2B oligo ant: -1.73; PLK1 PBD inh: -19.4; PLK1 kinase inh: -13.5

What do the screens show for `O=C(CSCc1ccc(Cl)cc1)NCc1ccccn1`?
sdo1 growth: -0.08

How did Cc1cc(NS(=O)(=O)c2ccc(NC(=O)c3ccco3)cc2)no1 do in these assays?
hDAT+cocaine: 2.71*; sdo1 growth: -0.54; Cav3 T inh: 0.677; PTK2B oligo ant: -0.61; PLK1 PBD inh: -27.9; PLK1 kinase inh: -9.0

Results for CCOC(=O)CC(NS(=O)(=O)Cc1ccccc1)c1ccc(C)cc1 (stereo not given) ?
sdo1 growth: -0.12

What do the screens show for `CC(C)N1CC2(c3ccccc3)CN(C(C)C)CC(c3ccccc3)(C1)C2=O`?
hDAT+cocaine: 0.0249; sdo1 growth: 0.04; Cav3 T inh: -3.4*; PTK2B oligo ant: -0.31; PLK1 PBD inh: 0.1; PLK1 kinase inh: -9.7

How did CCc1nc(C)cn1S(=O)(=O)c1ccc(Cl)c(Cl)c1Cl do in these assays?
sdo1 growth: -1.3; Cav3 T inh: -3.57*; PTK2B oligo ant: 0.8; PLK1 PBD inh: -1.1; PLK1 kinase inh: -18.5

How did Cc1[nH]nc2c1C1(CCOCC1)C(C#N)=C(N)O2 do in these assays?
hDAT+cocaine: -0.205; sdo1 growth: -0.64; Cav3 T inh: 0.499; PTK2B oligo ant: -0.01; PLK1 PBD inh: -12.0; PLK1 kinase inh: 29.1

Results for Cc1ccc(S(=O)(=O)NC(=O)c2cc(C)n(-c3ccc(N(C)C)cc3)c2C)cc1 ?
sdo1 growth: 0.9

What do the screens show for `Nc1nonc1C(=O)NCCNCc1cc(Br)ccc1OCc1ccccc1F`?
hDAT+cocaine: 0.0982; sdo1 growth: 0.11; Cav3 T inh: -6.89*; PTK2B oligo ant: 0.69; PLK1 PBD inh: -23.2; PLK1 kinase inh: 9.7

How did COc1ccccc1N=Nc1nc(-c2ccccc2)c(-c2ccccc2)[nH]1 do in these assays?
sdo1 growth: -1.09

Results for Cc1ccc(Cn2nc(C)c(NC(=O)c3cc(-c4ccc5c(c4)OCO5)on3)c2C)cc1 ?
hDAT+cocaine: 1.29; sdo1 growth: -0.29; Cav3 T inh: -5.3*; PLK1 PBD inh: 2.6; PLK1 kinase inh: -15.2

How did CCCCN(CC)S(=O)(=O)c1ccc(C(=O)Nc2nnc(-c3cccs3)o2)cc1 do in these assays?
hDAT+cocaine: -0.25; sdo1 growth: -0.81; Cav3 T inh: -4.81*; PLK1 PBD inh: -9.5; PLK1 kinase inh: -1.6

Results for CC(Nc1cc(N2CCN(C(=O)C(C)(C)C)CC2)ccc1[N+](=O)[O-])c1ccccc1 (stereo not given) ?
hDAT+cocaine: -1.57; sdo1 growth: -1.46; Cav3 T inh: -4.23*; PTK2B oligo ant: -2.74; PLK1 PBD inh: -12.8; PLK1 kinase inh: -4.7

What do the screens show for `Cc1ccc(Cl)cc1N1CCN(Cc2nnnn2Cc2ccco2)CC1`?
hDAT+cocaine: 0.265; sdo1 growth: -1.17; Cav3 T inh: -6.66*; PTK2B oligo ant: 0.09; PLK1 PBD inh: -3.7; PLK1 kinase inh: 5.0

How did N#Cc1ccccc1N=C1CCCN1Cc1ccccc1 do in these assays?
hDAT+cocaine: -1.22; sdo1 growth: -0.77; Cav3 T inh: -0.0309; PTK2B oligo ant: -0.43; PLK1 PBD inh: -17.7; PLK1 kinase inh: -26.9

What do the screens show for `CC1CC(C)CN(CCOc2ccc(Cl)cc2Cl)C1` (stereo not given)?
hDAT+cocaine: -8.26*; sdo1 growth: -1.78; Cav3 T inh: -0.766; PTK2B oligo ant: 0.23; PLK1 PBD inh: 20.6; PLK1 kinase inh: -13.5

Screens from PubChem BioAssay.
